Measurements as given in PubChem BioAssay.
Several values for one entry are separate records, joined by “and”; a condition that tells them apart may be missing. Identical values can stand only once. For some assays here: Results with a measured potency or affinity are listed apart. Activity calls are given as the source filed them. Unless noted, no rule for the calls is given here.

Columns and labels:
[1] = suppressors of polyQ aggregation in yeast, 75Q-TubU reporter (AID 1593); conditions: Yeast 75Q polyglutamine aggregation reporter
[2] = rescue of polyQ-huntingtin neuronal dysfunction in worms, whole organism, C. elegans mechanosensory neurons, N-terminal huntingtin (AID 1599); conditions: touch response, stronger effect = higher value
[3] = inhibitors of mitochondrial cytochrome c release, biochemical, purified mitochondria (AID 1603); conditions: stronger effect = lower value;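 also: mouse liver mitochondria challenged with calcium chloride; signal normalized to the plate average as 100%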
[4] = inhibitors of polyQ protein aggregation (AID 1604); conditions: polyglutamine-induced protein aggregation inhibition assay; stronger effect = higher value; tested at 2.5 µM
[5] = enhancers of glutamate uptake in motor neurons, MN-1 cell line (AID 1612); conditions: MN-1 motor neuron cells, stronger effect = higher value;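 also: tested at 1 µM final; 0% = mean of DMSO vehicle wells on each plate; positive means more glutamate uptake than control and negative means less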
[6] = suppressors of polyglutamine aggregation in yeast, 75Q-TubH (AID 1616); conditions: S. cerevisiae 75Q-TubH polyglutamine aggregation suppression; stronger effect = higher value
[7] = circadian clock period modulators, cell-based, LOPAC library, luminescence reporter (AID 2774); conditions: circadian reporter cells, at 7 µM, actives lie on both sides;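 also: values are relative to mean of DMSO wells on each plate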
[8] = system: Hepatitis C virus NS3 helicase; assay: HCV NS3 helicase inhibitors, primary screen, biochemical, fluorescence polarization, LOPAC1280 library (AID 687035; in the data active = inhibition above about 37%); conditions: Purified HCV NS3 helicase, Cy5-dT15 ssDNA binding fluorescence polarization; stronger effect = higher value; concentration not given here
[9] = Cy5 fluorescence quenching or enhancement artefacts, artefact control for HCV NS3 helicase inhibitor project, biochemical, LOPAC1280 (AID 687037); conditions: Cy5-DNA-NS3h complex fluorescence interference counterscreen
[10] = phospholipid biosynthesis inhibitors in animal cells, primary screen, cell-based, LOPAC library, screen 4 (AID 1347384); conditions: phospholipid biosynthesis inhibition screen, at 10 µM
[11] = Cy5 fluorescence interference with SSB-bound oligo, artefact control for HCV NS3 helicase inhibitor project, biochemical, NIH Clinical Collection, E. coli SSB (AID 743268)
[12] = system: Hepatitis C virus NS3 helicase; assay: HCV NS3 helicase inhibitors, primary screen, biochemical, fluorescence polarization, NIH Clinical Collection (AID 743270); conditions: NS3 helicase binding to Cy5-dT15 DNA, stronger effect = higher value, concentration not given here
[13] = target: Single-stranded DNA-binding protein (Escherichia coli (strain K12)) (UniProt P0AGE0); assay: E. coli SSB displacement from DNA, counter-screen for HCV NS3 helicase inhibitor project, biochemical, fluorescence polarization, NIH Clinical Collection (AID 743271; in the data active = inhibition above about 28%); conditions: stronger effect = higher value, concentration not given here
[14] = fluorescence interference in NS3h assay format, artefact control for HCV NS3 helicase inhibitor project, biochemical, NIH Clinical Collection (AID 743272); conditions: fluorescence interference counterscreen, stronger effect = lower value;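 also: HCV NS3 helicase with a Cy5 labelled single stranded DNA probe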
[15] = system: F380Y; assay: modulators of BK channel variants, profiling panel, selectivity assay, cell-based, U2OS BacMam, thallium flux, beta subunits (AID 1259406;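 active = thallium flux through the channel raised or lowered by more than 3 SD from vehicle-only wells, actives on both sides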;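 also: initial slope of Thallos dye fluorescence rise after thallium is added; log ratio against the mean of 0.3% DMSO vehicle wells on the same plate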); conditions: at 30 µM
[16] = system: F380Y/beta2Delta; assay: as above; conditions: at 30 µM
[17] = target: Calcium-activated potassium channel subunit alpha-1 (Homo sapiens) + Leucine-rich repeat-containing protein 26 (Homo sapiens) (UniProt Q12791+Q2I0M4); assay: as above; conditions: F380Y/Slo1WT/gamma1, at 30 µM
[18] = system: R275C; assay: as above; conditions: at 30 µM
[19] = system: R275C/beta1; assay: as above; conditions: at 30 µM
[20] = system: R275C/beta2Delta; assay: as above; conditions: at 30 µM

Sequence of Calcium-activated potassium channel subunit alpha-1 (Homo sapiens) + Leucine-rich repeat-containing protein 26 (Homo sapiens) (Q2I0M4 whole entry, looked up, one chain of several): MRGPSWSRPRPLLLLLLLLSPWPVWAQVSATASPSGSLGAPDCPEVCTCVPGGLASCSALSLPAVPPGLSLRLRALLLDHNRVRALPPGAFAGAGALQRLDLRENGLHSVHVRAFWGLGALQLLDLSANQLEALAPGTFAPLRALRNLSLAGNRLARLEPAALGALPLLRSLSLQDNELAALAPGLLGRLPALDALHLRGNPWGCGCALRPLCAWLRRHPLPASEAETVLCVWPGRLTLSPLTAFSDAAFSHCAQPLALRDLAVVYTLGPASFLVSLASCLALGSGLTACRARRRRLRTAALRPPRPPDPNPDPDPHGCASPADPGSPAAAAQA

## Cc1ccc(O)cc1
[1]
  score: 0.73
[2]
  rescue above control: -1.33
[3]
  cytochrome c release ratio: 0.32
[4]
  inhibition of aggregation: 83.3%
[5]
  glutamate uptake change: 1.82%
[6]
  aggregation suppression score: 1.04

## CN1CCN(C2Cc3ccccc3Sc3ccc(Cl)cc32)CC1 (stereo unspecified)
[7]
  period change: 0.285 h (inactive)
[8]
  inhibition: -1% (inactive)
[9]
  fluorescence ratio (interference): 1 (inactive)
[10]
  outcome: inactive

## O=C(O)CCC(=O)OC[C@@H](NC(=O)C(Cl)Cl)[C@H](O)c1ccc([N+](=O)[O-])cc1
[1]
  score: 1.53
[2]
  rescue above control: -1.33
[3]
  cytochrome c release ratio: 0.7
[4]
  inhibition of aggregation: 74.7%
[5]
  glutamate uptake change: 7.22%
[6]
  aggregation suppression score: 1.43

## NC1=NCC2c3ccccc3Cc3ccccc3N12 (stereo unspecified)
[8]
  inhibition: -2% (inactive)
[9]
  fluorescence ratio (interference): 1 (inactive)
[10]
  outcome: inactive

## CNS(=O)(=O)CCc1ccc2[nH]cc(C3CCN(C)CC3)c2c1
[10]
  outcome: inactive

## CCc1cccc(N(C)C(N)=Nc2cccc3ccccc23)c1
[7]
  period change: -0.08 h (inactive)
[8]
  inhibition: 1% (inactive)
[9]
  fluorescence ratio (interference): 1 (inactive)
[10]
  outcome: inactive

## O=C(CCCN1CCC(O)(c2cccc(C(F)(F)F)c2)CC1)c1ccc(F)cc1
[7]
  period change: 0.235 h (inactive)
[8]
  inhibition: -3% (inactive)
[9]
  fluorescence ratio (interference): 1 (inactive)
[10]
  outcome: inactive

## COC(=O)C1=C(C)NC(C)=C(C(=O)OCCN(C)Cc2ccccc2)C1c1cccc([N+](=O)[O-])c1 (stereo unspecified)
[1]
  score: 1.16
[2]
  rescue above control: 19.4
[3]
  cytochrome c release ratio: 1.07
[4]
  inhibition of aggregation: 11.1%
[5]
  glutamate uptake change: -14.8%
[6]
  aggregation suppression score: 0.61
[7]
  period change: -0.09 h (inactive)
[8]
  inhibition: 3% (inactive)
[9]
  fluorescence ratio (interference): 1 (inactive)
[11]
  fluorescence ratio: 1.15 (inactive)
[12]
  inhibition: -1.36% (inactive)
[13]
  inhibition: 7.91% (inactive)
[14]
  fluorescence ratio: 0.91 (inactive)
[10]
  outcome: inactive
[15]
  log fold change Tl+ flux: -0.089 (inactive)
[16]
  log fold change Tl+ flux: -0.158 (active)
[17]
  log fold change Tl+ flux: -0.059 (inactive)
[18]
  log fold change Tl+ flux: -0.031 (inactive)
[19]
  log fold change Tl+ flux: -0.044 (inactive)
[20]
  log fold change Tl+ flux: 0.0144 (inactive)

## CC12CCC(CC1)C(C)(C)O2
[1]
  score: 1.26
[2]
  rescue above control: 2.25
[3]
  cytochrome c release ratio: 0.96
[4]
  inhibition of aggregation: 71.8%
[5]
  glutamate uptake change: -6.04%
[6]
  aggregation suppression score: 1.21

## COCCCOc1ccnc(CS(=O)c2nc3ccccc3[nH]2)c1C (stereo unspecified)
[11]
  fluorescence ratio: 0.94 (inactive)
[12]
  inhibition: -6.33% (inactive)
[13]
  inhibition: 0.39% (inactive)
[14]
  fluorescence ratio: 0.94 (inactive)

## CN1CCN(C2=Nc3cc(Cl)ccc3Nc3ccccc32)CC1
[1]
  score: 1.19
[3]
  cytochrome c release ratio: 1.52
[4]
  inhibition of aggregation: 65.4%
[5]
  glutamate uptake change: -8.51%
[6]
  aggregation suppression score: 1.14
[7]
  period change: 0.13 h (inactive)
[8]
  inhibition: -3% (inactive)
[9]
  fluorescence ratio (interference): 1 (inactive)
[11]
  fluorescence ratio: 1.04 (inactive)
[12]
  inhibition: -2.27% (inactive)
[13]
  inhibition: -3.53% (inactive)
[14]
  fluorescence ratio: 1.01 (inactive)
[10]
  outcome: inactive
[15]
  log fold change Tl+ flux: 0.296 (active)
[16]
  log fold change Tl+ flux: 0.389 (active)
[17]
  log fold change Tl+ flux: 0.0716 (inactive)
[18]
  log fold change Tl+ flux: 0.0716 (inactive)
[19]
  log fold change Tl+ flux: 0.156 (active)
[20]
  log fold change Tl+ flux: 0.106 (active)

## COc1c2occc2cc2ccc(=O)oc12
[1]
  score: 0.85
[2]
  rescue above control: 6.17
[3]
  cytochrome c release ratio: 2.13
[4]
  inhibition of aggregation: 72.4%
[5]
  glutamate uptake change: -3.48%
[6]
  aggregation suppression score: 0.937
[11]
  fluorescence ratio: 0.98 (inactive)
[12]
  inhibition: -3.18% (inactive)
[13]
  inhibition: -5.05% (inactive)
[14]
  fluorescence ratio: 1.02 (inactive)
[15]
  log fold change Tl+ flux: -0.0152 (inactive)
[16]
  log fold change Tl+ flux: -0.0131 (inactive)
[17]
  log fold change Tl+ flux: 0.011 (inactive)
[18]
  log fold change Tl+ flux: 0.0168 (inactive)
[19]
  log fold change Tl+ flux: -0.00904 (inactive)
[20]
  log fold change Tl+ flux: 0.0233 (inactive)

## CC(C)(C)NCC(O)c1ccc(O)c(CO)c1 (stereo unspecified)
[1]
  score: 1.14
[2]
  rescue above control: 0.08
[3]
  cytochrome c release ratio: 3.64
[4]
  inhibition of aggregation: 25%
[5]
  glutamate uptake change: -8.12%
[6]
  aggregation suppression score: 0.989
[7]
  period change: -0.055 hour (inactive) and -0.15 hour (inactive)
[8]
  inhibition: 0% (inactive)
[9]
  fluorescence ratio (interference): 1 (inactive)
[11]
  fluorescence ratio: 0.96 (inactive)
[12]
  inhibition: -1.19% (inactive)
[13]
  inhibition: 2.98% (inactive)
[14]
  fluorescence ratio: 0.94 (inactive)
[10]
  outcome: inactive

## CN/C(=C\[N+](=O)[O-])NCCSCc1ccc(CN(C)C)o1
[1]
  score: 1.61
[2]
  rescue above control: -10.5
[3]
  cytochrome c release ratio: 0.8
[4]
  inhibition of aggregation: 71.9%
[5]
  glutamate uptake change: -10.5%
[6]
  aggregation suppression score: 1.66
[7]
  period change: 0.16 h (inactive)
[8]
  inhibition: -3% (inactive)
[9]
  fluorescence ratio (interference): 0.9 (inactive)
[11]
  fluorescence ratio: 0.103 (active)
[12]
  inhibition: 0.45% (inactive)
[13]
  inhibition: 6.39% (inactive)
[14]
  fluorescence ratio: 0.89 (inactive)
[10]
  outcome: inactive
[15]
  log fold change Tl+ flux: -0.0669 (inactive)
[16]
  log fold change Tl+ flux: 0.0319 (inactive)
[17]
  log fold change Tl+ flux: -0.0244 (inactive)
[18]
  log fold change Tl+ flux: 0.017 (inactive)
[19]
  log fold change Tl+ flux: 0.0242 (inactive)
[20]
  log fold change Tl+ flux: -0.00414 (inactive)

## Cc1cc(NS(=O)(=O)c2ccc(N)cc2)no1
[1]
  score: 1.35
[2]
  rescue above control: -4.83
[3]
  cytochrome c release ratio: 0.69
[4]
  inhibition of aggregation: 58.6%
[5]
  glutamate uptake change: 12.1%
[6]
  aggregation suppression score: 1.36
[11]
  fluorescence ratio: 1.03 (inactive)
[12]
  inhibition: 0.45% (inactive)
[13]
  inhibition: -0.48% (inactive)
[14]
  fluorescence ratio: 1 (inactive)
[15]
  log fold change Tl+ flux: -0.0179 (inactive)
[16]
  log fold change Tl+ flux: 0.0172 (inactive)
[17]
  log fold change Tl+ flux: -0.00437 (inactive)
[18]
  log fold change Tl+ flux: 0.00714 (inactive)
[19]
  log fold change Tl+ flux: 0.00387 (inactive)
[20]
  log fold change Tl+ flux: -0.00735 (inactive)

## Oc1ccc(O)cc1
[7]
  period change: -0.06 h (inactive)
[8]
  inhibition: 0% (inactive)
[9]
  fluorescence ratio (interference): 1.1 (inactive)
[10]
  outcome: inactive

## O=C(O)CCc1nc(-c2ccccc2)c(-c2ccccc2)o1
[7]
  period change: 0.145 h (inactive)
[8]
  inhibition: -4% (inactive)
[9]
  fluorescence ratio (interference): 1 (inactive)
[11]
  fluorescence ratio: 1.04 (inactive)
[12]
  inhibition: 1.19% (inactive)
[13]
  inhibition: 2.21% (inactive)
[14]
  fluorescence ratio: 0.94 (inactive)
[10]
  outcome: inactive
[15]
  log fold change Tl+ flux: 0.0468 (inactive)
[16]
  log fold change Tl+ flux: 0.0584 (inactive)
[17]
  log fold change Tl+ flux: 0.0291 (inactive)
[18]
  log fold change Tl+ flux: -0.025 (inactive)
[19]
  log fold change Tl+ flux: 0.113 (active)
[20]
  log fold change Tl+ flux: 0.0648 (inactive)
